Measurements from ChEMBL document CHEMBL1157539, “Thousands of chemical starting points for antimalarial lead identification” (Nature, 2010).

How the values were obtained:
Format in all cases: functional
[1] = test system: Plasmodium falciparum; assay: GSK_TCMDC: Inhibition of Plasmodium falciparum 3D7 in whole red blood cells, using parasite LDH activity as an index of growth. Test compounds present at 2uM
[2] = test system: Plasmodium falciparum; assay: GSK_TCMDC: Inhibition of Plasmodium falciparum Dd2 in whole red blood cells, using parasite LDH activity as an index of growth. Test compounds present at 2uM
[3] = test system: HepG2; assay: GSK_TCMDC: Percent inhibition of human HepG2 cell line. Test compounds present at 10uM.

SMILES	Inhibition [1] [%]	Inhibition [2] [%]	Inhibition [3] [%]
CC(C)(C)C(=O)Nc1c(-c2cc(=O)oc3cc4c(cc23)CCC4)oc2ccccc12	100	100	0
CC(C)CNC(=S)N1CCCN(c2nc3ccc(Cl)cc3s2)CC1	95	11	28
O=[N+]([O-])c1ccc(Nc2nc(N/N=C/c3ccc(-c4ccc([N+](=O)[O-])cc4)o3)nc(Nc3ccccc3)n2)cc1	100	74	0
Cc1nccn1Cc1cc(C(C)(C)C)c(O)c(C(C)(C)C)c1	99	0	8
O=C(Nc1cccc(C(F)(F)F)c1)c1ccc(S(=O)(=O)NCC2CCN(CC3CCCCC3)CC2)cc1.O=C(O)C(F)(F)F	100	49	24
Cc1cc(C(=O)CN2C(=O)NC3(CCOc4ccccc43)C2=O)c(C)n1Cc1ccc(F)cc1 (stereo not given)	95	84	1
COCCNCc1cccc(-c2ccc3c(Nc4cc(O)c(Cl)cc4F)ccnc3c2)c1	100	79	0
COc1ccc(-c2cccc(NC(=O)c3cccc(Cl)c3)c2)cc1CN1CCN(C)CC1.O=C(O)C(F)(F)F	100	48	27
C[C@H](NC(=O)c1c(CN2CCC(N3CCCCC3)CC2)c(-c2ccccc2)nc2cc(O)ccc12)C1CCCCC1	99	72	77
CCNc1cc(C(=O)N[C@@H](Cc2ccc(Cl)cc2)[C@H](O)CNC2CCCCC2)cc(N2CCCCS2(=O)=O)c1.Cl	98	99	6
CC1N=C(N)N=C(N)N1OCc1cccc2ccccc12 (stereo not given)	93	4	66
CC1CN(c2nc(NCCc3ccc(O)cc3)nc(NCc3ccccc3-c3ccc(C(F)(F)F)cc3)n2)CC(C)N1 (stereo not given)	100	68	24
CN1CCN(c2cc3c(cc2Cl)CCN3C(=O)Cc2ccc(Cl)c(NC(=O)Nc3cccc([N+](=O)[O-])c3)c2)CC1	99	51	0
CC(=O)Nc1ccc2[nH]cc(C3CCN(CCC4CCN(C(=O)/C=C/c5ccc(Cl)c(Cl)c5)CC4)CC3)c2n1	100	80	16
O=S(=O)(c1ccccc1Cl)N1CCCCC(c2ccc(C(F)(F)F)cc2)=N1	86	72	22
COc1ccc(CCc2ccc(-c3c(C)[nH]c(C)c(Cl)c3=O)cc2)cc1OC	99	97	0
O=C(/C=C/c1ccc(Cl)c(Cl)c1)NCCCCCN1CCC(NC(=O)Nc2ccccc2Cl)CC1	100	23	56
O=C1Nc2cccc3c2C1(CCCCN1CCC(c2c(-c4ccc(F)cc4)[nH]c4ccccc24)CC1)CCC3 (stereo not given)	91	28	25
Oc1ccc2[nH]cc(C3CCN(CCC(c4ccccc4)c4ccccc4)CC3)c2c1	90	42	27
Cn1cncc1C(=O)Nc1ccc(-c2cccc(-c3nc4cc(F)ccc4[nH]3)c2)cc1	100	23	5

SMILES	Inhibition [1] [%]	Inhibition [2] [%]	Inhibition [3] [%]
Cc1cccc2nc(-c3cccc(-c4cccc(CNCc5cccc(N)c5)c4)c3)[nH]c12.O=C(O)C(F)(F)F	100	73	14
CCOc1ccccc1C1C(C(=O)C(C)(C)C)N2c3ccc(Br)cc3C=CC2C12C(=O)c1ccccc1C2=O (stereo not given)	95	94	17
Cc1ccc(NC(=O)Nc2ccc(I)c(OCCN(C)C)c2)cc1Cl	98	22	11
COc1cccc(-c2nn(C)c3sc(C(=O)NCCN(C)Cc4ccccc4)cc23)c1	92	26	21
Cl.Cn1cnc(-c2ccc3c(c2)CCN(CCC2CCC(NC(=O)/C=C/c4ccc(F)cc4)CC2)CC3)c1 (stereo not given)	90	18	26
Cc1cccc2nc(-c3ccc(-c4ccc(CN5CCCC(O)C5)cc4)cc3)[nH]c12.O=C(O)C(F)(F)F (stereo not given)	100	54	41
OC(c1ccc2ccccc2c1)C1CN(CCc2ccccc2)CCC1(O)c1ccccc1 (stereo not given)	99	96	1
CN1CCN(c2ccc(Nc3nc(N)c4ccn(C5CCC5)c4n3)cc2)CC1.O=C(O)C(F)(F)F	93	47	0
COc1ccc2nc(-c3ccc(C(=O)NCCCN4CCN(c5cc(Cl)ccc5OC)CC4)cc3)[nH]c2c1	97	53	0
O=C(O)C(F)(F)F.c1ccc(-n2ncc(CNCc3ccc(-c4cccc(-c5nc6ccccc6[nH]5)c4)cc3)n2)cc1	94	9	21
COc1ccc(CNC2CCN(C)CC2)cc1-c1cccc(S(=O)(=O)NCc2ccccc2)c1.O=C(O)C(F)(F)F	100	7	43
COc1ccccc1C1CCN(C2CCC(NC(=O)/C=C/c3ccc(F)c(F)c3)CC2)CC1 (stereo not given)	94	9	49
Cl.O=C(Nc1ccc(Cl)c(Cl)c1)N1CCc2ccc(OCCCN3CCCCC3)cc2CC1	92	0	27
COc1cc(NC(=O)c2cc3c(C)nn(-c4cccc(C(F)(F)F)c4)c3s2)cc(OC)c1OC	100	50	0
COc1ccc2c(c1)CC1CN(CCCCNC(=O)c3ccc(NC(=O)c4cc(Cl)cc(Cl)c4)cc3)CCN1C2 (stereo not given)	100	57	7
COc1ccc2ccc(F)c(CC(=O)N3CCOC(CNCc4cccc(-c5ccsc5)n4)C3)c2n1 (stereo not given)	92	1	1
Cc1ccc2[nH]c(-c3ccc(C=CC(=O)NCc4ccc(Cl)c(Cl)c4)cc3)nc2c1	96	18	5
COc1ccc2ncc(F)c(CCN3CCC(NCc4cc(Br)c5c(c4)OCCO5)CC3)c2n1.Cl	100	94	26
CC(C)(C)c1ccc(CNC(=O)/C=C/c2ccc(CNC3CCNCC3)cc2)cc1	96	21	6
CN1CCN(CCCNc2ncc3c(-c4ccc(NC(=O)Nc5cc(C(F)(F)F)ccc5F)c(F)c4)nn(C)c3n2)CC1.O=C(O)C(F)(F)F	98	94	100

SMILES	Inhibition [1] [%]	Inhibition [2] [%]	Inhibition [3] [%]
COc1ccc(-c2cnc3ccc(N4CCCC4)nn23)cc1OC.O=CO	98	98	40
Cc1cc(O)c(-c2ccc(Oc3ccc(F)cc3)cc2)c(C)n1	85	59	0
CN1CCCN(Cc2cccc(-c3ccc(NC(=O)c4ccc(Cl)cc4)cc3)c2)CC1.O=C(O)C(F)(F)F	97	35	31
COc1cc(CN2CCC(N3CCc4cc(NC(=O)c5cc(C)on5)ccc43)C2)ccc1F (stereo not given)	91	96	1
COc1ccc(N2CCN(CCCCNCc3ccc(NC(=O)c4cc(Cl)cc(Cl)c4)cc3)CC2)c(OC)c1	100	99	39
COc1cccc(-c2cc(C(=O)Nc3cc(Oc4ccc(O)cc4)cc([N+](=O)[O-])c3)on2)c1	89	30	16
Cc1[nH]c(C)c(-c2ccc(-c3ccccc3Cl)nc2)c(=O)c1Br	97	96	0
CCOc1ccc(NC(=O)c2ccc(NCCCN3CC(C)CC(C)C3)c([N+](=O)[O-])c2)cc1 (stereo not given)	100	60	3
Cc1ccc(S(=O)(=O)N(CCCN2CCN(C)CC2)Cc2csc(-c3ccc(CNCc4ccccc4)cc3)n2)cc1.O=C(O)C(F)(F)F	97	90	15
CC(C)c1sc(N2CCN(C)CC2)nc1C(=O)Nc1cccc2c1CCCC2.O=C(O)C(F)(F)F	98	50	3
CCCN(CCC)C(=O)c1cc(C(=O)N[C@@H](Cc2ccccc2)[C@H](O)CNC(C)(C)c2cccc(OC)c2)cc(N2CCCCS2(=O)=O)c1	99	74	16
Cc1ccc(NC(=O)c2ccc(NCCCN(C)Cc3ccccc3)c([N+](=O)[O-])c2)cc1F	100	61	12
COc1cccc(C2=CC(c3ccccc3)n3ncc(C(=O)Nc4ccc(Cl)cc4)c3N2)c1 (stereo not given)	88	28	7
COc1cc2nc(NCc3ccccc3)nc(NCc3ccccc3)c2cc1OC	100	100	66
Cc1ccc(NC(=O)Cc2noc(CC3CCCN3C(=O)N[C@@H](C)c3ccccc3)n2)cc1 (stereo not given in full)	95	90	1
NC(=O)c1ccc(C(=O)Nc2cccc(-c3cccc(-c4nc5cc(C(F)(F)F)ccc5[nH]4)c3)c2)cc1	100	36	63
CN(CC(=O)Nc1cc(C(F)(F)F)ccc1-n1cncn1)Cc1nc2ccccc2s1	87	64	3
Br.CCN(CC)CCn1c(=N)n(CC(=O)c2ccc(-c3ccccc3)cc2)c2ccccc21	83	38	32
Cl.N=C(N)Nc1ccc(OCCCCCOc2ccc(NC(=N)N)c(Cl)c2)cc1Cl	92	92	18
Cn1nc(-c2cccc(CNCc3ccccc3)c2)c2cnc(NC3CCCC3)nc21	85	11	5
